A selection: hits, their analogues and other compounds. The true share with any hit is near 1.4%.
BRCA1 expr up – qHTS Assay to Identify Small Molecule Activators of BRCA1 Expression; MCF7-BRCA1-FFLuc reporter, luminescence, 48 h; response scale: scaled: vehicle 0%, 10 µM genistein 100%; Potency, µM (highest dose often 46.1 µM), without a hit: top-dose activation, usual class: activators; hit rate 1.1% among 380,000; AID 624202, 2012; also: potency is read from the fitted curve at half-maximal effect; nearly all actives have a fitted effect of over 80% in size
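Luminescence from a BRCA1-driven firefly luciferase in MCF7 cells was read after 48 h compound exposure at 37 C. Data normalized against DMSO and a 10microM genistein activation control, then curve-fitted across the titration.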
TCR act – Activators of T cell receptors: qHTS campaign. 330,000 tested, under 10 active. Potency, µM (series often up to 9.22 µM), for inactives: top-dose activation of IL-2 secretion, actives largely listed as activators. primary human leukocytes, anti-CD3, IL-2 HTRF, 48 h. AID 504894, 2011; also: % of control where 0% means no effect
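Readout: HTRF IL-2, Eu-cryptate/d2 antibody pair, 320nm excitation, 665nm emission. Stimulus: a-CD3 beads, no co-stimulation. Cells: primary human leukocytes. Exposure: 48 hr with compound.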
p53 reactivation – qHTS assay for re-activators of p53 using a Luc reporter; H1299 p53-A138V BP100-luciferase reporter, luminescence, 24 h; Potency, µM (series often up to 92.2 µM), without a hit: top-dose activity change, positive = activation, most hits filed as activators; hit rate 0.063% among 320,000; also: potency is read from the fitted curve at half-maximal effect; % of control where 0% means no effect; nearly all actives have a fitted effect of over 45% in size
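H1299 (p53-null), stable ts p53-A138V + BP100-Luc; 1000 cells/well, Opti-MEM/10% FBS; cpd 4 pt, 1:5; 24 h, 37 deg C, 5% CO2; detection reagent 10 min RT; luminescence.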
N370S GC mod – qHTS Assay for Inhibitors and Activators of N370S glucocerebrosidase as a Potential Chaperone Treatment of Gaucher Disease; hit rate 0.092% among 330,000; N370S GC spleen homogenate, 4MU-glucoside fluorescence; Potency, µM (top dose mostly 59.4 µM), inactives show at the highest dose activity change, negative = inhibition, actives largely listed as inhibitors; Lysosomal acid glucosylceramidase (Homo sapiens), P04062;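 also: potency is read from the fitted curve at half-maximal effect; 0% = full enzyme activity and -100% = no enzyme basal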
TSHR antagonist – Antagonists of the Thyroid Stimulating Hormone Receptor: HTS campaign; activity change, negative = inhibition, % at 11.5 µM; TSHR-expressing cells, TSH-stimulated cAMP HTRF, 2 h; stronger effect = lower value; hit rate 0.2% among 330,000;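 active = activity change below a set negative limit, meaning inhibition stronger than a set level, cut at about -70% in these data; inconclusive = activity change between two set negative limits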; also: % is scaled to controls: 0 for no effect and ±100 for the full control effect
Target sequence (P16473 whole entry, looked up): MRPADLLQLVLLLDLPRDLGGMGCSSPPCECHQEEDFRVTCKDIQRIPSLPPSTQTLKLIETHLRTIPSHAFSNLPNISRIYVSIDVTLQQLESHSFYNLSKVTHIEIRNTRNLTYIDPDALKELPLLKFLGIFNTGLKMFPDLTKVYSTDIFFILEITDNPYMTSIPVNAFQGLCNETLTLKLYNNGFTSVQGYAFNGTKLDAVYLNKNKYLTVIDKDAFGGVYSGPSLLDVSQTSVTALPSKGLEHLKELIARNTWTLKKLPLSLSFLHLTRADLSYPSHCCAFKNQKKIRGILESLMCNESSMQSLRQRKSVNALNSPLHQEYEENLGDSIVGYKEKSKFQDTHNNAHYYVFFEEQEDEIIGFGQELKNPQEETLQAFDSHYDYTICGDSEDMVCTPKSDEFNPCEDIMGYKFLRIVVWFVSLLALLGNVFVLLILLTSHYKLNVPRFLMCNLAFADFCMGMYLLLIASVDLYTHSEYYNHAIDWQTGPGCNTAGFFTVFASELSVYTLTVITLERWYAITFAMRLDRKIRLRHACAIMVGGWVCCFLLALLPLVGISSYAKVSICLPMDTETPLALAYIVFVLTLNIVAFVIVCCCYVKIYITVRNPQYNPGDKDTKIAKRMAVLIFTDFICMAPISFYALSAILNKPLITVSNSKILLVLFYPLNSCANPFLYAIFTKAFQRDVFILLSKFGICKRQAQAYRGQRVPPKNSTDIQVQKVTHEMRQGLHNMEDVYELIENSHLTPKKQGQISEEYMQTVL
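Freshly harvested TSHR cells receive pin-tooled compound, then EC80 TSH at 4nM final. After 2 hours at 37 deg C, antibody in lysis buffer and cAMP-d2 are added; 30 minutes at ambient temperature precede the HTRF read.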
GLS inh – qHTS for Inhibitors of Glutaminase (GLS) | GLS enzymatic activity, qHTS titration | Potency, µM (series often up to 45.5 µM), for the others: at the top dose activity change, negative = inhibition, actives largely listed as inhibitors | hit rate 0.21% among 410,000; also: potency is read from the fitted curve at half-maximal effect; % is scaled to controls: 0 for no effect and ±100 for the full control effect
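Enzyme dispensed in phosphate buffer (45 mM, pH 8.2, 0.02% Tween-20), compounds pinned in, then 1 mM L-glutamine solution and the glutamate oxidase–HRP–Amplex Red mix added; fluorescence read immediately and again after 30 min at room temperature.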
An asterisk follows results filed as active; ? = inconclusive; nt = not tested or not shown; [ ] = another dose, or the depositor's remark. Unless noted, calls follow the shape of the dose curve; as a rule, active = well fitted curve in the direction sought with a large enough effect; inconclusive = small, poorly fitted or top-dose-only effect, or another doubt; inactive = no such curve, though single readings can be large; an effect the other way counts as inactive or inconclusive.

SMILES	BRCA1 expr up	TCR act	p53 reactivation	N370S GC mod	TSHR antagonist	GLS inh
COc1ccc(/C=N/Nc2nncc3ccccc23)cc1	6.8%	6.3%[46.1 µM]	?	19.6%	-11.4	0.0%
CCn1ccnc1CN(C)Cc1cn(-c2ccc(C)cc2)nc1-c1ccc(F)cc1	-22.7%	-4.7%	-1.9%	6.31µM*	3.8	-3.4%
COc1ccc(C2/C(=C(/O)c3ccc(F)cc3)C(=O)C(=O)N2c2ccccn2)cc1OC (stereo not drawn)	1.3%	-0.3%	2.8%	-2.1%	-10.5	?
COc1cc(Cl)c(C)cc1NC(=O)CC(c1ccc(F)cc1)N1Cc2ccccc2C1=O (stereo not drawn)	nt	nt	nt	nt	nt	-5.8%
Cc1ccc(OCC(=O)Nc2ccc(-c3nc4ccc(C)cc4o3)cc2)cc1	0.891µM*	nt	nt	nt	nt	-5.6%
Nc1cc(=O)[nH]c2c1CCC2	1.8%	nt	nt	nt	nt	nt
Nc1cccc(/C=C2\C=Cc3ccccc32)c1	-35.0%	nt	nt	nt	nt	nt
Cc1cc(C)nc(SCC(=O)N2CCc3ccccc32)n1	5.62µM*	1.3%	nt	nt	nt	-7.2%
CC(=O)c1[nH]c(C)c(C(=O)NCc2ccc(Cl)cc2)c1C	nt	nt	nt	nt	nt	-4.2%
CN1CCN(Cc2nc3ccccc3c(=O)n2Cc2nc(-c3ccc4ccccc4c3)cs2)CC1	-96.1%	-0.8%	23.8%	11.2µM*	5.8	-16.4%
Cc1cccnc1NC(=O)NC(=O)c1ccc(C(C)(C)C)s1	6.31µM*	0.6%	19.0%	20.0%	0.0	0.2%
CCN(CC)c1ccc(NC(=O)C2=CC=CN3CCS(=O)(=O)N=C23)cc1	39.1%	-0.7%	12.8%	nt	-5.1	41.6%
COc1ccc(OC)c(-c2nnc3n2N=C(c2c(OC)cccc2OC)CS3)c1	nt	nt	nt	0.7%	nt	nt
Cc1ccc(C(=O)/C=C/C(=O)c2ccc(C)cc2)cc1	?	-3.8%	0.1%	7.6%	14.7	2.82µM*
O=c1/c(=C/c2ccc([N+](=O)[O-])cc2)sc2n1CCCN=2	3.55µM*	-1.6%	-39.7%	-24.1%	-2.0	12.8%
O/N=C(/CI)c1ccc2ccccc2c1	28.7%	nt	nt	nt	nt	nt
CCOC(=O)CN(C)C(=O)C1CC(CO[Si](C)(C)C(C)(C)C)=CN1C(=O)OC(C)(C)C (stereo not drawn)	nt	nt	nt	2.7%	nt	nt
COc1ccc(-c2ccc(C(=O)Nc3cccc(Oc4ccccc4)c3)c3occc23)c(C)c1	-6.7%	nt	nt	nt	nt	-6.0%
Cc1cc(C(=O)COC(=O)c2ccc(Cl)c(S(N)(=O)=O)c2)c(C)n1CC1CCCO1 (stereo not drawn)	11.2µM*	-4.0%	19.0%	-3.4%	-6.6	0.7%
CC(=O)c1ccc2oc3ccccc3c(=O)c2c1	7.94µM*	-1.2%	13.3%	-7.8%	1.2	-1.8%
CN(C)c1ccc(C=NN2CCCCCC2)cc1	7.94µM*	2.8%	nt	nt	nt	4.5%
COc1cc(C(=O)NCc2nc3cccnc3n2Cc2ccc(C)cc2)cc(OC)c1OC	nt	nt	nt	nt	nt	4.8%
CC(C)(C)c1ccc(-n2nc(C#N)c(Cl)cc2=O)cc1	-100.7%	-2.5%	-11.4%	?	-80.2*	-6.5%
COc1ccc(CNc2nc(N)nc3nc[nH]c23)cc1	2.9%	nt	nt	nt	nt	nt
CCOc1cccc(C2C=C(c3ccc4c(c3)OCO4)NC(c3cccc(Br)c3)N2)c1O (stereo not drawn)	-17.0%	nt	nt	nt	nt	nt
COc1ccc(Oc2nccc(-c3ccccc3)c2C#N)cc1	5.01µM*	3.3%	3.1%	-5.3%	2.8	0.5%
O=c1[nH][nH]c2c(N=Cc3ccccc3O)ccc(F)c12	-1.2%	2.6%	-3.3%	0.6%	-22.5	11.2µM*
COc1ccc(CNc2nc(-c3ccccc3)nc3ccccc23)cc1OC	-67.0%	-3.9%	2.9%	14.1µM*	-28.7	-6.1%
